Source: PubChem BioAssay AID1159580 (chemical genetic matrix, 2015)
Where “and” joins values, the source holds several entries; their conditions need not be identical. Equal entries are not always repeated. About 2,000 (36%) of roughly 5,500 compounds were called active. Inconclusive results (about 18%) are left out. No stated cut-off is given here; in the data, active means normalized growth mostly below about 0.91 (no sharp cut-off); inconclusive means no clear call, values can overlap the other calls; inactive means mostly above about 0.92. Some of the results follow.

Assay: chemical genetic growth profiling, strain panel (AID 1159580);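 further: tested at 20 µM; growth read once vehicle control cultures reached saturation at 30 °C; 1 = growth at the plate median or of vehicle wells; lower values mean less growth of the strain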
Conditions: S. cerevisiae deletion strains, growth OD

Measured: normalized growth

COc1ccc2c(=O)c(CC(=O)O)coc2c1
inactive: locus YAL021C, strain ccr4, active compounds read low 1.01 | locus YAL026C, strain drs2, active compounds read low 0.984 | locus YAL030W, strain snc1, active compounds read low 0.983 | locus YBL061C, strain skt5, active compounds read low 0.989 | locus YBR009C, strain hhf1, active compounds read low 0.987 | locus YBR021W, strain FUR4, active compounds read low 1.02 | locus YBR023C, strain chs3, active compounds read low 0.999 | locus YBR171W, strain sec66, active compounds read low 0.956 | locus YBR229C, strain ROT2, active compounds read low 1 | locus YBR231C, strain swc5, active compounds read low 0.972 | locus YBR279W, strain paf1, active compounds read low 0.997 | locus YCL011C, strain gbp2, active compounds read low 0.995 | locus YCL016C, strain dcc1, active compounds read low 1.04 | locus YCL029C, strain bik1, active compounds read low 1 | locus YCL061C, strain MRC1, active compounds read low 1 | locus YCL069W, strain vba3, active compounds read low 0.975 | locus YCR088W, strain abp1, active compounds read low 0.971 | locus YDL005C, strain med2, active compounds read low 0.985 | locus YDL035C, strain GPR1, active compounds read low 1.03 | locus YDL040C, strain nat1, active compounds read low 0.979 | locus YDL074C, strain BRE1, active compounds read low 1.05 | locus YDL101C, strain DUN1, active compounds read low 0.987 | locus YDL134C, strain PPH21, active compounds read low 1.01 | locus YDL185W, strain tfp1, active compounds read low 0.984 | locus YDL192W, strain arf1, active compounds read low 1.01 | locus YDR001C, strain nth1, active compounds read low 0.995 | locus YDR069C, strain doa4, active compounds read low 0.953 | locus YDR101C, strain arx1, active compounds read low 1.04 | locus YDR137W, strain rgp1, active compounds read low 1 | locus YDR159W, strain sac3, active compounds read low 0.926 | locus YDR162C, strain NBP2, active compounds read low 1.05 | locus YDR195W, strain ref2 0.964 | locus YDR297W, strain sur2, active compounds read low 0.965 | locus YDR318W, strain mcm21, active compounds read low 0.991 | locus YDR334W, strain swr1, active compounds read low 0.968 | locus YDR335W, strain msn5, active compounds read low 0.987 | locus YDR388W, active compounds read low 1 | locus YDR392W, strain spt3, active compounds read low 0.939 | locus YDR502C, strain sam2, active compounds read low 0.991 | locus YEL003W, strain gim4, active compounds read low 0.98 | locus YEL037C, strain rad23, active compounds read low 0.977 | locus YEL061C, strain CIN8 (second series), active compounds read low 0.973 | locus YEL061C, strain CIN8, active compounds read low 1.01 | locus YER015W, strain faa2, active compounds read low 0.976 | locus YER016W, strain bim1, active compounds read low 0.986 | locus YER110C, active compounds read low 0.976 | locus YER111C, strain swi4, active compounds read low 0.981 | locus YER155C, strain BEM2 (second series), active compounds read low 0.981 | locus YER155C, strain BEM2, active compounds read low 0.989 | locus YER167W, strain BCK2, active compounds read low 1.01 | locus YFR010W, strain ubp6, active compounds read low 0.969 | locus YGL078C, strain dbp3, active compounds read low 0.96 | locus YGL086W, strain mad1, active compounds read low 1.02 | locus YGL167C, strain pmr1, active compounds read low 0.992 | locus YGL173C, strain kem1, active compounds read low 0.982 | locus YGL227W, strain vid30, active compounds read low 0.984 | locus YGL240W, strain doc1, active compounds read low 0.951 | locus YGL248W, strain PDE1, active compounds read low 1.01 | locus YGL253W, strain hxk2, active compounds read low 0.961 | locus YGR078C, strain PAC10, active compounds read low 1.01 | locus YGR135W, strain pre9, active compounds read low 0.949 | locus YGR252W, strain gcn5, active compounds read low 0.987 | locus YHR013C, strain ard1, active compounds read low 1.02 | locus YHR027C, strain rpn1, active compounds read low 0.969 | locus YHR030C, strain SLT2, active compounds read low 1.01 | locus YHR079C, strain IRE1 (second series), active compounds read low 0.984 | locus YHR079C, strain IRE1, active compounds read low 0.991 | locus YHR094C, strain hxt1, active compounds read low 0.983 | locus YHR129C, strain ARP1, active compounds read low 1 | locus YHR142W, strain chs7, active compounds read low 0.995 | locus YHR200W, strain rpn10, active compounds read low 1.01 | locus YIL066C, strain RNR3, active compounds read low 1 | locus YIL073C, strain SPO22, active compounds read low 0.974 | locus YIL125W, strain kgd1, active compounds read low 1 | locus YIR030C, strain dcg1, active compounds read low 1 | locus YJL092W, strain hpr5, active compounds read low 0.974 | locus YJL095W, strain BCK1 (second series), active compounds read low 0.962 | locus YJL095W, strain BCK1, active compounds read low 1.01 and 1.02 | locus YJL115W, strain asf1, active compounds read low 0.984 | locus YJL129C, strain trk1, active compounds read low 0.996 | locus YJL134W, strain LCB3, active compounds read low 0.999 | locus YJL154C, strain vps35, active compounds read low 0.987 | locus YJL164C, strain tpk1, active compounds read low 1.01 | locus YJL166W, strain qcr8, active compounds read low 0.973 | locus YJL168C, strain set2, active compounds read low 0.987 | locus YJL187C, strain SWE1 (second series), active compounds read low 0.993 | locus YJL187C, strain SWE1, active compounds read low 0.977 | locus YJR043C, strain POL32, active compounds read low 1.05
